From PubChem BioAssay
CBFb RUNX1 block = blocks binding between human CBF-beta and RUNX1; Potency, µM (series often up to 59.8 µM), inactives show at the top dose activity, negative = inhibition, hits mostly inhibitors; AID 1477; Q01196+Q13951; 230,000 tested, under 10 active; AlphaScreen CBFb-His/RUNX1-biotin binding, biochemical; active = well fitted curve in the direction sought with a large enough effect; inconclusive = small, poorly fitted or top-dose-only effect, or another doubt; inactive = no such curve, though single readings can be large; an effect the other way counts as inactive or inconclusive; note: % of control where 0% means no effect
Target sequence (Q01196 whole entry, looked up): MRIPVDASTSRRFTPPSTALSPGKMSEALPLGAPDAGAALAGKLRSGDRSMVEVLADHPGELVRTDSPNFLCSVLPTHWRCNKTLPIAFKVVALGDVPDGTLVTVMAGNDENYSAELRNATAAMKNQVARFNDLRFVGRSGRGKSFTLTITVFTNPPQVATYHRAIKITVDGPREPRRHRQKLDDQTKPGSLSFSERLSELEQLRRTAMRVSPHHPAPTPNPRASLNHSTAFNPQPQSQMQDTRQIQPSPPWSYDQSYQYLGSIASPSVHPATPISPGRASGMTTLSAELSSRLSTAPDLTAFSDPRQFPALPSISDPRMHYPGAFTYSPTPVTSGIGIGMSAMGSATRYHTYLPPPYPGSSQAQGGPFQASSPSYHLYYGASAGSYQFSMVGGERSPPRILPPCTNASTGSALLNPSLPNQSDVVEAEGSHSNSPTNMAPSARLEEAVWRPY
Target sequence (Q13951 whole entry, looked up): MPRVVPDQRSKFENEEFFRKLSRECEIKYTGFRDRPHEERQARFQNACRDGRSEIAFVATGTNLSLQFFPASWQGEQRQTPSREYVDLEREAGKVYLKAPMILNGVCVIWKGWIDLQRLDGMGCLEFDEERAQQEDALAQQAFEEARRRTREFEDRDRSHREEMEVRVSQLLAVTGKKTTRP
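AlphaScreen proximity signal reports loss of binding between His-tagged CBF-beta and biotin-labelled RUNX1, each at 30 nM. Proteins are pre-associated for 20 minutes, compounds added for 15 minutes, then beads for 90 minutes, all at ambient temperature.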
JMJD2E inh = JMJD2E (human) inhibition; B2RXH2; JMJD2E catalytic domain, FDH-coupled NADH fluorescence (FDH is formaldehyde dehydrogenase); Potency, µM (series often up to 57.1 µM), for inactives: at the highest dose activity change, negative = inhibition, usual class: inhibitors; 230,000 compounds, 1.6% hits; AID 2147;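 note: potency is the fitted concentration of half-maximal effect; 0% = wells with enzyme and -100% = buffer wells without enzyme; nearly all actives have a fitted effect of over 50% in size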
HPGD block = blocks human HPGD enzyme activity; 150,000 compounds, 4.3% hits; P15428; AID 894; Potency, µM, without a hit: at the highest dose activity change, negative = inhibition, hits mostly inhibitors; purified HPGD, NADH fluorescence kinetic, PGE2 substrate; note: potency is the fitted concentration of half-maximal effect; % is set by controls: 0 for no effect and ±100 for the full control effect
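20 nM HPGD preincubated 15 min at room temperature with compound in 50 mM Tris-HCl pH 8, 0.01% Tween 20. Started with 1 mM NAD+ and 30 uM prostaglandin E2; NADH fluorescence (360/450 nm) read 5 times over 30-s intervals, last minus first.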
HTT aggregate = mutant huntingtin aggregation inhibition; PC12 HttQ103-GFP aggregates, Acumen cytometry, 40 h; 220,000 compounds, 1.1% hits; AID 1688; Potency, µM (highest dose often 46.1 µM), for the others: at the top dose activity change, negative = inhibition, hits mostly inhibitors; active = well fitted curve in the direction sought with a large enough effect; inconclusive = small, poorly fitted or top-dose-only effect, or another doubt; inactive = no such curve, though single readings can be large; an effect the other way counts as inactive or inconclusive; note: potency is the fitted concentration of half-maximal effect; % is set by controls: 0 for no effect and ±100 for the full control effect; nearly all actives have a fitted effect of over 60% in size
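Quantitative HTS on tebufenozide-induced (100 nM) PC12 cells stably expressing polyQ103 Huntingtin exon 1–GFP. Reduction of bright GFP aggregates, detected by laser scanning cytometry after lysis, identified actives across the titration.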
ALDH1A1 block = ALDH1A1 (human) enzyme inhibition; P00352; Purified ALDH1A1, NADH fluorescence, propionaldehyde substrate; Potency, µM (series often up to 75.3 µM), without a hit: top-dose activity, negative = inhibition, actives largely listed as inhibitors; 220,000 compounds, 7.3% hits; AID 1030;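 note: potency is the fitted concentration of half-maximal effect; plate controls were no enzyme wells and a reference inhibitor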
HTT cytoprotect = Huntington cell model cytoprotection by ATP luminescence; PC12 HTT-Q103 induced, cytoprotection, ATP luminescence, 40 h; Potency, µM (series often up to 56.4 µM), for the others: cytoprotection (ATP increase), actives largely listed as activators; 230,000 compounds, 0.14% hits; AID 1471; active = well fitted curve in the direction sought with a large enough effect; inconclusive = small, poorly fitted or top-dose-only effect, or another doubt; inactive = no such curve, though single readings can be large; an effect the other way counts as inactive or inconclusive; note: potency is the fitted concentration of half-maximal effect; % of control where 0% means no effect; nearly all actives have a fitted effect of over 45% in size
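PC12 cells with ecdysone-inducible HTT exon 1 Q103-GFP, induced with 100 nM tebufenozide and co-treated with library compounds in a dose series (1536-well, 1500 cells/well). Cytoprotection read as ATP content by ATPlite luminescence.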
Active calls of the source: *; [ ] = dose if it differs, or a comment. Sampled rows, rich in hits. Any-hit rate of the full collection: about 9.8%. Unless noted, calls come from the whole dose curve; as a rule, active = well fitted inhibition curve with a large enough effect (not every such curve was filed as active); inconclusive = small, poorly fitted or top-dose-only effect, or another doubt; inactive = no such curve, though single readings can be large or run the other way.

C/C(=N/Nc1ccc(C(=O)O)cc1)c1ccc(O)c(O)c1O was read as CBFb RUNX1 block 1%, JMJD2E inh 8.9µM*, HPGD block 25µM*, HTT aggregate -5%, ALDH1A1 block inconclusive and HTT cytoprotect 22%[10 µM].
For COc1ccc(C2/C=C\CN(C(=O)c3ccccc3)C(Cc3ccccc3)C(=O)N2Cc2ccc(F)cc2)cc1 (configuration not stated) the results were CBFb RUNX1 block -6%.
Screening O=C(c1ccccc1NS(=O)(=O)c1cccc2cccnc12)N1CCOCC1 returned CBFb RUNX1 block 2%, JMJD2E inh -6%, HTT aggregate -26%, ALDH1A1 block 13% and HTT cytoprotect -29%.
OC1(c2ccc(F)cc2)CN(c2ccccc2)C2=[N+]1CCS2 (configuration not stated) was read as CBFb RUNX1 block 0%, JMJD2E inh inconclusive, HPGD block -8%, HTT aggregate -12%, ALDH1A1 block -2% and HTT cytoprotect 9%[10 µM].
`COc1ccc(N2CCN(C(=O)c3ccc(C)cc3)CC2)c([N+](=O)[O-])c1` gave CBFb RUNX1 block -18%, JMJD2E inh 6%, HPGD block -26%, HTT aggregate -17% and ALDH1A1 block 11µM*.
`CCCN(CCC)S(=O)(=O)c1ccc(C(=O)NCc2n[nH]c(=S)n2-c2ccc(Cl)c(Cl)c2)cc1` gave CBFb RUNX1 block -1%, JMJD2E inh 2%, HTT aggregate inconclusive, ALDH1A1 block -10% and HTT cytoprotect 28%[10 µM].
Screening CCCn1c(SCC(=O)c2cc(C)n(-c3ccc4c(c3)OCO4)c2C)n[nH]c1=O returned CBFb RUNX1 block -9%, JMJD2E inh 3%, HPGD block -8%, HTT aggregate -29%, ALDH1A1 block -10% and HTT cytoprotect 3.5µM*.
Screening COc1ccc2ccccc2c1/C=N/O returned CBFb RUNX1 block 5%, JMJD2E inh inconclusive, HPGD block 7.1µM*, HTT aggregate -19%, ALDH1A1 block -3% and HTT cytoprotect 4%.
CC1(C)Cc2nc3nc(SCC(=O)Nc4ccccc4)nc(N)c3cc2CO1 was read as CBFb RUNX1 block 6%, JMJD2E inh inconclusive, HTT aggregate 1%, ALDH1A1 block inconclusive and HTT cytoprotect -37%.
`O=C(NCc1cccs1)c1ccccc1[N+](=O)[O-]` gave CBFb RUNX1 block 1%, JMJD2E inh 3%, HPGD block 13µM*, HTT aggregate inconclusive, ALDH1A1 block 8% and HTT cytoprotect -41%[10 µM].
`Cc1ccc(CSCC(=O)NCc2ccco2)cc1` gave CBFb RUNX1 block -1%, JMJD2E inh 3%, HTT aggregate -5%, ALDH1A1 block inconclusive and HTT cytoprotect -2%.
Screening CC(=O)/C(CN1CCCCC1)=N\O returned CBFb RUNX1 block 1%, JMJD2E inh -4%, HPGD block -7%, HTT aggregate inconclusive, ALDH1A1 block 3.5µM* and HTT cytoprotect -1%[10 µM].
For CCOC(=O)/C(C(=O)Nc1ccccc1Cl)=C1/NC(C)(C)Cc2ccccc21 the results were CBFb RUNX1 block 24%, JMJD2E inh -14%, HPGD block -26%, HTT aggregate -6%, ALDH1A1 block 14µM* and HTT cytoprotect 19%[10 µM].
Screening Cc1cc(C)c(S(C)(=O)=O)c(N(C)N)n1 returned CBFb RUNX1 block 7%, JMJD2E inh -2%, HTT aggregate -5%, ALDH1A1 block 6% and HTT cytoprotect 16%[10 µM].
Screening CCOc1cccc(/C=N/NC(=O)CC2C(=O)NN=C2C)c1O (configuration not stated) returned CBFb RUNX1 block -5%, JMJD2E inh -4%, HTT aggregate 25%, ALDH1A1 block 0% and HTT cytoprotect -23%.
`CSCc1nnc(NC(=O)c2ccc(S(=O)(=O)N(CC(C)C)CC(C)C)cc2)o1` gave CBFb RUNX1 block -27%, JMJD2E inh inconclusive, HPGD block -10%, HTT aggregate 10µM*, ALDH1A1 block 1% and HTT cytoprotect -60%.
Screening COc1ccc(CCN2C(=O)C3C4CCC(C4=C(C)C)C3C2=O)cc1OC (configuration not stated) returned CBFb RUNX1 block 14%, JMJD2E inh 3%, HPGD block -7%, HTT aggregate 1%, ALDH1A1 block 13µM* and HTT cytoprotect 12%[10 µM].
Screening Cc1ccc(NCCCCO)cc1C returned CBFb RUNX1 block 3%, JMJD2E inh 5%, HTT aggregate 14%[9.22 µM], ALDH1A1 block inconclusive and HTT cytoprotect 27%[10 µM].
CS(=O)(=O)c1ccc2c(c1)sc1nc(=O)c(/C=C3/C=CC(=O)C(O)=C3)c(N)n12 was read as JMJD2E inh 3.2µM*, HTT aggregate -5%[9.22 µM], ALDH1A1 block 13µM* and HTT cytoprotect -6%[10 µM].
`O=C(Oc1ccc(-c2cnc3ccccc3n2)cc1)c1ccco1` gave CBFb RUNX1 block 5%, JMJD2E inh inconclusive, HPGD block -12%, HTT aggregate 6%, ALDH1A1 block 0% and HTT cytoprotect -32%.
`Clc1ccc(-c2n[nH]c3c2CCC3)c(Cl)c1` gave CBFb RUNX1 block 5%, JMJD2E inh 3%, HPGD block 7.1µM*, HTT aggregate -18%, ALDH1A1 block 9% and HTT cytoprotect -3%.
CNC(CC(=O)c1ccc([N+](=O)[O-])cc1)C(Cl)(Cl)Cl (configuration not stated) was read as CBFb RUNX1 block -25%, JMJD2E inh inconclusive, HPGD block 10µM*, HTT aggregate 5%, ALDH1A1 block 0.56µM* and HTT cytoprotect -24%[10 µM].
Screening O=C(CS(=O)(=O)c1cccc(C(F)(F)F)c1)Nc1ccccc1Cl returned CBFb RUNX1 block 0%, JMJD2E inh 3%, HPGD block -4%, HTT aggregate 5%, ALDH1A1 block 10% and HTT cytoprotect 1%.
For CCOC(=O)c1c(/N=C/C2=C(O)CC(C)(C)CC2=O)sc(C)c1C the results were CBFb RUNX1 block 7%, JMJD2E inh -19%, HPGD block -5%, HTT aggregate -2%, ALDH1A1 block 7.1µM* and HTT cytoprotect 13%[10 µM].
CCc1cccc(NC(=O)c2ccc3c(=O)n4c(nc3c2)CCCCC4)c1 was read as CBFb RUNX1 block 6%, JMJD2E inh 2%, HTT aggregate 3%[9.22 µM] and HTT cytoprotect -8%[10 µM].
